Consider eleven compounds from PubChem BioAssay (NCATS).

A number with no mark means an inactive call. Inconclusive results are not listed. The source made the active and inactive calls. Unless noted, the call rests on the fitted dose curve; in most records, active means well fitted curve in the direction sought with a large enough effect; inconclusive means small, poorly fitted or top-dose-only effect, or another doubt; inactive means no such curve, though single readings can be large; an effect the other way counts as inactive or inconclusive.

Assay [1] in a line: P-glycoprotein substrates identified in KB-8-5-11 adenocarcinoma cell line, qHTS therapeutic library screen (AID 1346987). Further: nearly all actives have a fitted effect of over 65% in size. Further: potency means the concentration at half of the fitted maximal effect. The method, boiled down: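 In this qHTS, P-gp-rich KB-8-5-11 cells received library compounds across a concentration range. Viability was quantified by luminescence after 72 h at 37 degree C.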
For orientation: qHTS replaces the single test concentration by a dilution series.

Assay [2] in a line: Natriuretic polypeptide receptor (hNpr1) antagonism - Pilot counterscreen GloSensor control cell line (AID 1347045; calls by dose curve). The procedure, abridged:
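HEK293 cGMP-sensor cells; 2% GloSensor reagent 2 h RT; LOPAC compounds in 1:5 titrations 30-50 min; 50 uM SNP 20 min; luminescence pre-read and post-read.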

In assay [3] the target is Atrial natriuretic peptide receptor 1 (Homo sapiens) (UniProt P16066). In words: Natriuretic polypeptide receptor (hNpr1) antagonism - Pilot screen (AID 1347049; calls by dose curve;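 further: HEK293 cells with hNpr1 and GloSensor cGMP luciferase stimulated by 0.1 nM hNppA; agonist-evoked cGMP luminescence read 20 min after hNppA addition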). The method, boiled down: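 Cells expressing receptor plus cGMP biosensor are seeded and incubated overnight at 37C, then loaded with GloSensor reagent (2% final) at room temperature for 2 h. Library compounds go on for 30 min. A pre-read precedes agonist (hNppA, 0.1 nM final) and a 20-min readout.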

Assay [4] concerns the target Atrial natriuretic peptide receptor 2 (Homo sapiens) (UniProt P20594). The experiment in a line: Natriuretic polypeptide receptor (hNpr2) antagonism - Pilot subtype selectivity assay (AID 1347050; calls by dose curve). The method, boiled down: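 Read-out: GloSensor luminescence (CCD imager), baseline vs post-stimulation. HEK293 cells expressing hNpr2; compounds pre-incubated 30-50 min at ambient temperature; hNppC 1 nM final, 20 min.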

Assay [5] can be described thus: NS1 protein of Zika virus - qHTS assay to identify small molecule inhibitors in human HEK 293 cells (AID 1347053). Further: nearly all actives have a fitted effect of over 55% in size. The method, boiled down:
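In this cell-based screen, HEK 293 cultures received compound for one hour before Zika MR766 at MOI = 0.5. NS1 was quantified 24 hours later by TR-FRET, normalized to virus-free wells and infected wells.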

For assay [6], the target named is T1, Tyrosine-protein phosphatase non-receptor type substrate 1 (Homo sapiens) + Leukocyte surface antigen CD47 (Homo sapiens) (UniProt P78324+Q08722). In words: CD47-SIRPalpha protein protein interaction - LANCE assay qHTS validation (AID 1347057; active means well fitted curve in the direction sought with a large enough effect in the signal ratio, with a control signal flat, not every such curve was filed as active; the % refers to the signal ratio). The method, boiled down:
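Inhibition of soluble CD47/SIRPalpha ectodomain association by titrated compounds, measured as 665/615 nm time-resolved FRET ratio after sequential 30 min room-temperature incubations.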

Assay [7] addresses T1, Tyrosine-protein phosphatase non-receptor type substrate 1 (Homo sapiens) + Leukocyte surface antigen CD47 (Homo sapiens). The experiment in a line: CD47-SIRPalpha protein protein interaction - HTRF assay qHTS validation (AID 1347058; active means well fitted curve in the direction sought with a large enough effect in the signal ratio, not every such curve was filed as active; the % refers to the signal ratio). The method, boiled down: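 Soluble extracellular domains (6His-CD47, Avi-tag-biotinylated SIRPalpha) in PBS pH 7.4 with 0.05% IGEPAL CA-630. Compounds were preincubated 30 min at RT with CD47 and anti-His-Eu, then SIRPalpha and SAV-XL665 were added. TR-FRET 665/615 ratio.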
A general note: Time-resolved FRET reads energy transfer from a long-lived donor to a nearby acceptor.

Assay [8] has the same target. In words: CD47-SIRPalpha protein protein interaction - Alpha assay qHTS validation (AID 1347059).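 Further: bead proximity luminescence from CD47 binding SIRPalpha after compound preincubation with SIRPalpha.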 The method, boiled down:
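In PBS (pH 7.4) with 0.05% IGEPAL CA-630, compound is preincubated with biotin-Avi-SIRPalpha ectodomain before His-CD47 ectodomain and affinity beads are added. Light-protected room-temperature incubations; AlphaScreen readout.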

Assay [9] has as its target Parathyroid hormone/parathyroid hormone-related peptide receptor (Homo sapiens) (UniProt Q03431). In words: qHTS for PTHR1 Agonists: Optimization Screen against the NCGC LOPAC library (AID 1347079).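 Further: GloSensor cAMP luminescence in HEK-293 GP2 cells expressing human PTHR1 with IBMX.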 The procedure, abridged:
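Signal increase flags agonism. GP2 cells, derived from HEK-293, express human PTHR1 and a GloSensor cAMP construct.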

Assay [10] can be described thus: qHTS of pediatric cancer cell lines to identify multiple opportunities for drug repurposing: Primary screen for TC32 cells (AID 1347089). Further: nearly all actives have a fitted effect of over 60% in size. Further: potency means the concentration at half of the fitted maximal effect. The procedure, abridged: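 A viability screen of TC32 cells was run over 48 h, with primary MIPE doses spanning 0.78 nM–46 µM and NPC doses 0.59 nM–46 µM. ATP luminescence (CellTiter-Glo) served as the read-out.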
The nature of assay [11]: qHTS of pediatric cancer cell lines to identify multiple opportunities for drug repurposing: Primary screen for DAOY cells (AID 1347090). Further: nearly all actives have a fitted effect of over 55% in size. Further: potency means the concentration at half of the fitted maximal effect. The procedure, abridged: (§1)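 Eight- or eleven-point concentration series, 48 h treatment at 37 degrees C in growth media; readout CellTiter-Glo luminescence. Potency and efficacy were taken from the concentration-response curves.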
Assay [12] can be described thus: qHTS of pediatric cancer cell lines to identify multiple opportunities for drug repurposing: Primary screen for SJ-GBM2 cells (AID 1347091). The procedure, abridged: as §1
A short description of assay [13]: qHTS of pediatric cancer cell lines to identify multiple opportunities for drug repurposing: Primary screen for A673 cells (AID 1347092). Further: nearly all actives have a fitted effect of over 45% in size. Further: potency means the concentration at half of the fitted maximal effect. The procedure, abridged: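 Titration-based qHTS on A673 cells: MIPE compounds spanned 11 points (0.78 nM to 46 µM final), NPC compounds 8 points (0.59 nM to 46 µM final). Viability after 48 h was measured by ATP luminescence.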

Assay [14] can be described thus: qHTS of pediatric cancer cell lines to identify multiple opportunities for drug repurposing: Primary screen for SK-N-MC cells (AID 1347093). Further: potency means the concentration at half of the fitted maximal effect. The method, boiled down:
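Metabolically active cells were quantified by ATP-dependent luminescence (CellTiter-Glo, 15 min at room temperature) following 48 h treatment. Cells had been plated at 500-1,000 per well and settled for 5 h beforehand.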

A short description of assay [15]: qHTS of pediatric cancer cell lines to identify multiple opportunities for drug repurposing: Primary screen for BT-37 cells (AID 1347094). Further: potency means the concentration at half of the fitted maximal effect. The procedure, abridged: (§2)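 Readout: CellTiter-Glo luminescence, 48 h treatment. Controls DMSO (neutral) and bortezomib 2.3 µM final (positive). Potency and efficacy taken from primary-screen concentration-response curves.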

Assay [16] can be described thus: qHTS of pediatric cancer cell lines to identify multiple opportunities for drug repurposing: Primary screen for NB-EBc1 cells (AID 1347095). Further: potency means the concentration at half of the fitted maximal effect. The method, boiled down:
as §2

The nature of assay [17]: qHTS of pediatric cancer cell lines to identify multiple opportunities for drug repurposing: Primary screen for U-2 OS cells (AID 1347096). Further: nearly all actives have a fitted effect of over 50% in size. Further: potency means the concentration at half of the fitted maximal effect. The procedure, abridged: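 Cells (500-1,000/well) in growth media were settled 5 h at 37 degrees C, then given compounds for 48 h. Viability was read as CellTiter-Glo luminescence. Primary runs used MIPE at 11 points (0.78 nM-46 µM) and NPC at 8 points (0.59 nM-46 µM); follow-ups used 11 points.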

Assay [18] is described as follows: Identifying Small Molecule Inhibitors of Pancreatic Cancer Stem Cells (A278, Adherent) (AID 1259361). Further: nearly all actives have a fitted effect of over 35% in size. The method, boiled down: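 After a 4 h attachment period, compounds were pinned into wells and cultures held 48 h under standard incubator conditions. Viability was then measured as CellTiter-Glo luminescence following 10 min at room temperature.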
Assay [19] in a line: P-glycoprotein substrates identified in KB-3-1 adenocarcinoma cell line, qHTS therapeutic library screen (AID 1346986). Further: nearly all actives have a fitted effect of over 60% in size. The note with it: KB-3-1 parental cells viability, CellTiter-Glo, 72 h; at 44.5 µM (top of the series). The method, boiled down:
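Using luminescence to quantify ATP, parental and P-gp-overexpressing KB cells were compared after 72 h compound titration. KB-8-5-11 was also run with the P-gp inhibitor tariquidar.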

T1 sequence (P78324 whole entry, looked up, the tested form may be a part): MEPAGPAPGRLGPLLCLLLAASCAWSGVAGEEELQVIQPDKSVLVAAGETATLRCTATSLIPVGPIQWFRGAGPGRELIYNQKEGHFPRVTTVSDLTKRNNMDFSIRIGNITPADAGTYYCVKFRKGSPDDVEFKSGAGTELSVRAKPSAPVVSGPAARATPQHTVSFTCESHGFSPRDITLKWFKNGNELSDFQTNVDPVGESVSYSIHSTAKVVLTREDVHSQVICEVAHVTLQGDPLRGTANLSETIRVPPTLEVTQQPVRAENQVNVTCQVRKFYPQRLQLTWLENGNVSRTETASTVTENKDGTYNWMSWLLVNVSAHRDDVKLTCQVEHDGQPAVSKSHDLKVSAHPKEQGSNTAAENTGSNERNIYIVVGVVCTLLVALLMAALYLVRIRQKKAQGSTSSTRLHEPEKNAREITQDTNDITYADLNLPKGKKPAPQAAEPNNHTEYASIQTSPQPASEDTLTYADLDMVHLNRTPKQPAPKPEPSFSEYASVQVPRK
T1 sequence (Q08722 whole entry, looked up, the tested form may be a part): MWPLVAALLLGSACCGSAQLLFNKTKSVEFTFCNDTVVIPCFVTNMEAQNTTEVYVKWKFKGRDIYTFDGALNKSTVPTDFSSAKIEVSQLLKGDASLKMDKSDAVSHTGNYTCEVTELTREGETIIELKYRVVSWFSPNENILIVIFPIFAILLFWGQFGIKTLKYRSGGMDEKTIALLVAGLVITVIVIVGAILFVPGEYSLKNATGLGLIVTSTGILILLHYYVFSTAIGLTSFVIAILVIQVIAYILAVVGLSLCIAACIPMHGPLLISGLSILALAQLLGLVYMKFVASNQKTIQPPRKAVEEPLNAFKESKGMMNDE
Chain of Parathyroid hormone/parathyroid hormone-related peptide receptor (Homo sapiens) (Q03431 whole entry, looked up): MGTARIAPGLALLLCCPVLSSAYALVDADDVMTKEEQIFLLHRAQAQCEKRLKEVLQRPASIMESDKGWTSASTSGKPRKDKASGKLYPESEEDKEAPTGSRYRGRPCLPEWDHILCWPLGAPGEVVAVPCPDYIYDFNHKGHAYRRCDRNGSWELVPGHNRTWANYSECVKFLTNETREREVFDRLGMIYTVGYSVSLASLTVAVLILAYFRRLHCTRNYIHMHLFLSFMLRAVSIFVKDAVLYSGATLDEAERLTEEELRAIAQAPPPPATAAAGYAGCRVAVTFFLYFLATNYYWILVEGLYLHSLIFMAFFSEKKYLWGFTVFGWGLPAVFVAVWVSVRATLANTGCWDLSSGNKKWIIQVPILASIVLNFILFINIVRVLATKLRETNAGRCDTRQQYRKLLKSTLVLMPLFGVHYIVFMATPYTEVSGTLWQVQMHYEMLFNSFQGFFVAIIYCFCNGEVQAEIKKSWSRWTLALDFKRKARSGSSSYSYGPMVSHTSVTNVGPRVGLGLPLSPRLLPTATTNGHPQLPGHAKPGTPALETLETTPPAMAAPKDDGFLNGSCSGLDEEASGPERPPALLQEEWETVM
Chain of Atrial natriuretic peptide receptor 1 (Homo sapiens) (P16066 whole entry, looked up): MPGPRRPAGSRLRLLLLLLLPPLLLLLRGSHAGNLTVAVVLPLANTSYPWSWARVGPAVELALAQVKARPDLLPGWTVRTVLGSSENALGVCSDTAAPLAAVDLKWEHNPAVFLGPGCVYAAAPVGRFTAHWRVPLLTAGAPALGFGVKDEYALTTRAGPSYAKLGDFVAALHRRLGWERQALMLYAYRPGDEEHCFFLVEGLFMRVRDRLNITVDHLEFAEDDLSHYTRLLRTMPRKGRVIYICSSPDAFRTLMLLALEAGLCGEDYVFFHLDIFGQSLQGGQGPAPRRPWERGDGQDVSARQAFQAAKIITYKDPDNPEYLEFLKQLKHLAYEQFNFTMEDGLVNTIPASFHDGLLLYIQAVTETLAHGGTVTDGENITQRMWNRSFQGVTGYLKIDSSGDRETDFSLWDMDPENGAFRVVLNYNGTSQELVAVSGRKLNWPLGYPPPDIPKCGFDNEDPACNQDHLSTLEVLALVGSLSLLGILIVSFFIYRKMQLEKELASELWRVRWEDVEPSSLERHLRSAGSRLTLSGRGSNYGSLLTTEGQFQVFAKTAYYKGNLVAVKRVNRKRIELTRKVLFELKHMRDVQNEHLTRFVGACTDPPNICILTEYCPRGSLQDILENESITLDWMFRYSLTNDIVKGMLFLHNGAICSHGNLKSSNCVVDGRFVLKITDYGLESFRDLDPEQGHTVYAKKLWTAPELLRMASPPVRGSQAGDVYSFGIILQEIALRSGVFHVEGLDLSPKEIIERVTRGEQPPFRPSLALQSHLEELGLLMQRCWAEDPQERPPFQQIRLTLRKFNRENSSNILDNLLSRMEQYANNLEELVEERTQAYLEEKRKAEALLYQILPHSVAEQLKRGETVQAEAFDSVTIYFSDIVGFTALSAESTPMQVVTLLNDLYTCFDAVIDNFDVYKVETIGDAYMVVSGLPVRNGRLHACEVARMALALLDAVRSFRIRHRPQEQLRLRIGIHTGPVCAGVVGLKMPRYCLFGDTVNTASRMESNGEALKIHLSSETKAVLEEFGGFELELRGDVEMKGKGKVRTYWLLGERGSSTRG
Chain of Atrial natriuretic peptide receptor 2 (Homo sapiens) (P20594 whole entry, looked up): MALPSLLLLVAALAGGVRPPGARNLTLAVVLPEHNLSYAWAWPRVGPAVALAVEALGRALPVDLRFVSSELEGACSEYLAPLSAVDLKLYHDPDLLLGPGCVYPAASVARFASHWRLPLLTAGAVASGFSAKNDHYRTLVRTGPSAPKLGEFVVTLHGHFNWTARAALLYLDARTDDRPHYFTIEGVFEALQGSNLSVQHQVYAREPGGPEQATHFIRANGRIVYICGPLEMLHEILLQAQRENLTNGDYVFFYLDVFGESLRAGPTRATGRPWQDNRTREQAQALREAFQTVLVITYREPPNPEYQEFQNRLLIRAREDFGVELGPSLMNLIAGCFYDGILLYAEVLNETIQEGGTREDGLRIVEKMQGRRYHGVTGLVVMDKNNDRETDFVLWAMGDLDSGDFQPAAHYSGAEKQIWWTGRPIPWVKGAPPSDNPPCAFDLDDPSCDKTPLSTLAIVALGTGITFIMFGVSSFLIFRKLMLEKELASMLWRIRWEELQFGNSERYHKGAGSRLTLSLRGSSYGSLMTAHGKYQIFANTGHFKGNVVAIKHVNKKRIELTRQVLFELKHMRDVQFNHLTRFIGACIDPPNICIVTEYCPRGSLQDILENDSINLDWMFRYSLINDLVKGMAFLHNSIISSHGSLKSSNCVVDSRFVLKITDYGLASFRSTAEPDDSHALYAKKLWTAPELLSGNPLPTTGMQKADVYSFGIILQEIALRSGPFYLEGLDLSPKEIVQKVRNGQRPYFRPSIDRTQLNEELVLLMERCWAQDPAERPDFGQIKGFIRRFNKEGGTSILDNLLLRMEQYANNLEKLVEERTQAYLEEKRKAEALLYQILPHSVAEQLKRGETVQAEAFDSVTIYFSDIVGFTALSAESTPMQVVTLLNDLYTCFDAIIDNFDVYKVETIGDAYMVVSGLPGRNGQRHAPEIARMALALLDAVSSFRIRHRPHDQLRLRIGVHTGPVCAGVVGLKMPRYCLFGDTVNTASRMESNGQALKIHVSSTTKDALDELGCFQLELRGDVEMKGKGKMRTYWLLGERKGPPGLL

Turning to `Nc1cc(Cl)c(NC2=NCCN2)c(Cl)c1`, the Potency result in [1], in [5] and in assay [8] was “inactive” throughout. Besides, the call in [2], in [3], in [4], in assay [6], in [7] and in assay [9] was inactive.
For `CC(O)C(=O)O` (configuration not stated), the Potency result in [1], in assay [5], in assay [10], in assay [11], in [12] and in assay [13] was “inactive” each time. Moreover, the Potency entry in [14], in assay [15], in assay [16] and in [17] was “inactive” each time.
In the case of `O=C1CCC(c2ccc(-n3ccnc3)cc2)=NN1`, in assay [1], the Potency was 1.46 µM (active). Further, the compound was classed as inactive in assay [2], in assay [3], in assay [4], in [6], in [7] and in assay [9]. Further, the Potency result in [5] and in assay [8] was “inactive” each time.
On to `C1CCc2nnnn2CC1`, for which the Potency result in assay [1], in [5] and in [8] was “inactive” in each case. The compound was classed as inactive in assay [2], in assay [3], in assay [4], in assay [6] and in assay [7].
In the case of `C[C@@H]1C[C@H]2[C@@H]3C[C@H](F)C4=CC(=O)C(Cl)=C[C@]4(C)[C@@]3(F)[C@@H](O)C[C@]2(C)[C@@]1(O)C(=O)CO`, the Potency entry in assay [1], in assay [5], in assay [10], in assay [11], in assay [12] and in assay [13] was “inactive” throughout. For the same compound, the Potency entry in [14], in assay [15], in assay [16] and in [17] was “inactive” in each case.
On to `COc1cccc2c1C(=O)c1c(O)c3c(c(O)c1C2=O)C[C@@](O)(C(=O)CO)C[C@@H]3O[C@H]1C[C@H](N)[C@H](O)[C@H](C)O1`, for which the IC50 (viability decrease) in assay [18] was 418 nM (active). The Potency result in [1] was “inactive”. Further, the Potency in assay [10] was 745 nM (active); in assay [11], 4.22 µM (active); in assay [13], 1.06 µM (active); in assay [14], 0.668 µM (active); in [15] it was 347 nM (active); in assay [16], 133 nM (active). In addition, the Potency in assay [17] was 13.3 µM (active).
As to `CC(=O)O[C@H]1C[C@@H]2CC[C@@H]3[C@H](CC[C@@]4(C)[C@H]3C[C@H]([N+]3(C)CCCCC3)[C@@H]4OC(C)=O)[C@@]2(C)C[C@@H]1[N+]1(C)CCCCC1`, the Potency result in assay [1], in assay [5] and in [8] was “inactive” throughout. In addition, the compound was called inactive in [2], in assay [3], in [4], in [6], in assay [7] and in [9].
For `C[C@@H]1C(=O)NC2=Nc3cccc(Cl)c3CN21`, the Potency in assay [1] was 0.82 µM (active). The call in [2], in [3], in [4], in assay [6], in assay [7] and in assay [9] was inactive. The Potency result in [5] and in assay [8] was “inactive” throughout.
For the compound `CCCC1O[C@@H]2C[C@H]3[C@@H]4CCC5=CC(=O)C=C[C@]5(C)[C@H]4[C@@H](O)C[C@]3(C)[C@]2(C(=O)CO)O1` (some centres not stated), the Potency result in assay [1], in assay [5] and in [8] was “inactive” each time. The call in assay [2], in assay [3], in assay [4], in assay [6], in assay [7] and in [9] was inactive.
As to `CC(=O)O[C@]1(C(C)=O)CC[C@H]2[C@@H]3C[C@H](C)C4=CC(=O)CC[C@]4(C)[C@H]3CC[C@@]21C`, in assay [19], the result was inactive. Moreover, the Potency in assay [1] was 10.3 µM (active); in assay [14], 33.5 µM (active). Moreover, the Potency result in assay [5], in assay [10], in assay [11], in assay [12], in [15] and in assay [16] was “inactive” each time. Further, the Potency result in [17] was “inactive”.
Take `C=C1C(=C/C=C2\CCC[C@]3(C)[C@@H]([C@H](C)/C=C/[C@@H](O)C4CC4)CC[C@@H]23)C[C@@H](O)C[C@@H]1O`: in assay [1], the Potency was 8.2 µM (active). Further, the Potency entry in assay [5], in [10], in assay [11] and in assay [12] was “inactive” throughout.
